A short description of experiment [1]: Nuclear factor erythroid 2-related factor 2/antioxidant responsive element (Nrf2/ARE) small molecule agonists: qHTS cell viability counter screen in human keratinocytes (AID 1919968; active = well fitted cell-killing curve with a large enough effect in the repeat runs; note: nearly all actives have a fitted effect of over 55% in size; note: potency is the fitted concentration of half-maximal effect). A digest of the protocol:
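HaCaT ARE reporter line, 1,500 cells/well; 5 h settle, 37 C/5% CO2; cpd in DMSO pinned; 23 h exposure; CellTiter-Fluor, 1 h; fluorescence.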

The nature of experiment [2]: Nuclear factor erythroid 2-related factor 2/antioxidant responsive element (Nrf2/ARE) small molecule agonists: luciferase reporter gene qHTS assay in human keratinocytes (AID 1919969). Note: nearly all actives have a fitted effect of over 35% in size.
Experiment [3] deals with Gonadotropin-releasing hormone receptor (Homo sapiens) (UniProt P30968). Briefly: Human gonadotropin-releasing hormone receptor (GnRHR) small molecule agonists, calcium flux assay in GnRHR-HEK293 cells (AID 1920063). Note: nearly all actives have a fitted effect of over 35% in size. Note: potency is the fitted concentration of half-maximal effect. A digest of the protocol: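 GnRHR-HEK293, 1500 cells/well, 18 h 37 C/5% CO2; Ca dye 1 h 37 C; cpd pinned (DMSO), agonist mode; kinetic FL 480/540, 3 min, 1 s reads; 15 conc, n=3.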
Chain of Gonadotropin-releasing hormone receptor (Homo sapiens) (P30968 whole entry, looked up): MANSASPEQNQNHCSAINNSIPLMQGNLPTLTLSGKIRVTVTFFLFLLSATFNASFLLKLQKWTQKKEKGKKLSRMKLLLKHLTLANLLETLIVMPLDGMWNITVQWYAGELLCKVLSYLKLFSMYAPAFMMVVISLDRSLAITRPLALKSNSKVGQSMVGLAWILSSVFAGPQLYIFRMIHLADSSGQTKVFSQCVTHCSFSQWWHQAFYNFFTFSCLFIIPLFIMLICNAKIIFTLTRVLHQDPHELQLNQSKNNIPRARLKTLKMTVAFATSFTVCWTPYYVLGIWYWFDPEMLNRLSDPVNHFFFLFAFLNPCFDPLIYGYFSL

A short description of experiment [4]: G protein-coupled receptor (GPCR) small molecule agonists, calcium flux assay: HEK293 wild type cell line counter screen (AID 1920065). A digest of the protocol:
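Kinetic fluorescence at Ex/Em 480/540, recorded every second over 3 min, served as the read-out after compound addition. Each compound was tested at 15 concentrations in triplicate on cells pre-loaded with calcium dye for 1 h.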

Experiment [5] in a line: p53 small molecule agonists, cell-based qHTS assay with human liver microsomes (AID 1963577).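 Note: p53 response element beta-lactamase reporter cells with liver microsomes plus NADPH.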 A digest of the protocol: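 Reporter activation was measured by LiveBLAzer fluorescence intensity in p53RE-bla cells, which had been exposed to compounds for 16 h at 37 C alongside 0.5 mg/mL human liver microsomes and 0.5 mg/mL NADPH (final concentrations).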
Experiment [6] in a line: p53 small molecule agonists, cell-based qHTS assay with rat liver microsomes (AID 1963578). A digest of the protocol: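 Compound in DMSO added to p53RE-bla cells 5 h post-plating; rat microsomes/NADPH 0.5 mg/mL final; 16 h, 37 C; LiveBLAzer 2 h RT.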
Experiment [7] can be described thus: p53 small molecule agonists, cell-based qHTS assay with human liver microsomes: qHTS cell viability counter screen (AID 1963579). Note: nearly all actives have a fitted effect of over 45% in size. Note: potency is the fitted concentration of half-maximal effect. A digest of the protocol:
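HLM-supplemented (0.5 mg/mL final) and NADPH-supplemented (0.5 mg/mL final) p53RE-bla cultures, 4,000 cells per well, were dosed with compounds in DMSO for 16 h at 37 C; luminescent ATP detection (CellTiter-Glo, 30 min, room temperature) quantified surviving cells.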

Experiment [8] can be described thus: p53 small molecule agonists, cell-based qHTS assay with rat liver microsomes: qHTS cell viability counter screen (AID 1963580). Note: nearly all actives have a fitted effect of over 45% in size. A digest of the protocol:
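p53RE-bla HCT-116 cells were exposed 16 h at 37 C to compounds with rat liver microsomes (0.5 mg/mL) and NADPH (0.5 mg/mL). Viability was measured in the same wells as ATP content by CellTiter-Glo luminescence.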

A short description of experiment [9]: p53 small molecule agonists, cell-based qHTS assay: qHTS cell viability counter screen (AID 1963581). Note: nearly all actives have a fitted effect of over 45% in size. A digest of the protocol: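 HCT-116 p53RE-bla cells, 4,000/well, plated 5 h before compound pin transfer; 16 h at 37 C; bla substrate 2 h RT; then CellTiter-Glo, 30 min RT, luminescence.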
A short description of experiment [10]: p53 small molecule agonists, cell-based qHTS assay (AID 1963582; active = well fitted activation curve with a large enough effect in the signal ratio in the repeat runs, not every such curve was filed as active; the % refers to the signal ratio). A digest of the protocol: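 Reporter line: p53RE-bla. Pre-incubation 5 h, 37 C, 5% CO2; compound (DMSO, pin tool) 16 h, 37 C; B/G FRET substrate 2 h RT; fluorescence intensity read.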
In experiment [11] the target is 5-hydroxytryptamine receptor 2A (Homo sapiens) (UniProt P28223). Briefly: 5-hydroxytryptamine receptor 2A (HTR2A) small molecule antagonists, cell-based qHTS assay (AID 1963586). Note: nearly all actives have a fitted effect of over 45% in size. Note: potency is the fitted concentration of half-maximal effect. A digest of the protocol: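 Antagonist-mode intracellular calcium assay: DOI (4 nM) added after 5 min compound pre-incubation at room temperature to dye-loaded HTR2A-CHO cells. Fluorescence followed for 3 min, sampled every second.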
Chain of 5-hydroxytryptamine receptor 2A (Homo sapiens) (P28223 whole entry, looked up): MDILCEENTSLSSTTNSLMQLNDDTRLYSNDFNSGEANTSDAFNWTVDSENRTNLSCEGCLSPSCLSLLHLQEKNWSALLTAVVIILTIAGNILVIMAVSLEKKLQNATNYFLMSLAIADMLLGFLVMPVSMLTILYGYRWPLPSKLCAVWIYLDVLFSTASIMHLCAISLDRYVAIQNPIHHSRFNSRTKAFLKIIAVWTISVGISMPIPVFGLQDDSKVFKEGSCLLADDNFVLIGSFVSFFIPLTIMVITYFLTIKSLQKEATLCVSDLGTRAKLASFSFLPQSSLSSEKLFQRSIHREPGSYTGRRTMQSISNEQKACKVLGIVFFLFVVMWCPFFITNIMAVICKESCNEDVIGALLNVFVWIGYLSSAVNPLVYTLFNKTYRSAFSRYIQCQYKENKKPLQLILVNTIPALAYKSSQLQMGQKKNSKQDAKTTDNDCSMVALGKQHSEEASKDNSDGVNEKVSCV

The target is the same in experiment [12]. Briefly: 5-hydroxytryptamine receptor 2A (HTR2A) small molecule agonists, cell-based qHTS assay (AID 1963587). Note: nearly all actives have a fitted effect of over 30% in size. Note: potency is the fitted concentration of half-maximal effect. A digest of the protocol: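 CHO cells stably expressing human HTR2A, plated 18 h, loaded with calcium dye 1 h at 37 C. Agonist mode: compounds added and intracellular calcium fluorescence recorded kinetically for 2 min at 1 sec intervals.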
Experiment [13] addresses Muscarinic acetylcholine receptor M1 (Homo sapiens) (UniProt P11229). Briefly: Cholinergic receptor muscarinic 1 (CHRM1) small molecule antagonists, cell-based qHTS assay (AID 1963588). Note: nearly all actives have a fitted effect of over 40% in size. Note: potency is the fitted concentration of half-maximal effect. A digest of the protocol: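 CHRM1-CHO calcium-flux assay, antagonist mode. Cells were seeded 18 h, dye-loaded 1 h at 37 C and given compound for 5 min at RT, then acetylcholine was added at 50nM. FDSS fluorescence was read 3 min; 15 concentrations, three runs.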

For experiment [14] the target is unchanged. Put plainly: Cholinergic receptor muscarinic 1 (CHRM1) small molecule agonists, cell-based qHTS assay (AID 1963589). Note: nearly all actives have a fitted effect of over 35% in size. A digest of the protocol:
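Human M1 in stable CHO line; 18 h plating, 1 h dye load 37 C; cpd added (agonist mode); Ca2+ fluorescence kinetic read, 1 s intervals; 15 conc, 3 runs.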

Experiment [15] has as its target Beta-2 adrenergic receptor (Homo sapiens) (UniProt P07550). Put plainly: Adrenergic beta2 receptor (ADRB2) small molecule antagonists, cell-based qHTS assay (AID 1963592). Note: series mostly up to about 92 µM; nearly all actives have a fitted effect of over 50% in size. A digest of the protocol: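 Cells (CHO, stable ADRB2 overexpression) incubated 18-20hr at 37C; compounds added from DMSO; agonist mix (1nM isoproterenol, 100uM IBMX, 25uM Ro-20-1724) added; 0.5hr RT; d2-cAMP and anti-cAMP-cryptate added; 1hr RT; 665/615 nm read.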

Experiment [16] has as its target D(2) dopamine receptor (Homo sapiens) (UniProt P14416). Briefly: Dopamine D2 receptor (DRD2) small molecule agonists, cell-based qHTS assay (AID 1963594). Note: nearly all actives have a fitted effect of over 35% in size. A digest of the protocol: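 HEK293 cells stably expressing human DRD2, pre-treated with PDE inhibitor Ro20-1724 (0.1 mM final) and compound 10 min at room temperature, then stimulated with NKH477 (200nM […]) for 30 min. cAMP read by HTRF (665/620 nm).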

Experiment [17] has the same target. Put plainly: Dopamine D2 receptor (DRD2) small molecule antagonists, cell-based qHTS assay (AID 1963595; active = well fitted inhibition curve with a large enough effect in the signal ratio in the repeat runs, with a control signal flat; the % refers to the signal ratio). A digest of the protocol:
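HEK293 cells stably expressing DRD2, preincubated with 0.1 mM Ro20-1724 and compounds 10 min, were stimulated with 200 nM NKH477 plus 12 nM quinpirole for 30 min at room temperature; cAMP measured by HTRF (665/620 nm).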

Experiment [18] is described as follows: cAMP Responsive Elements (CRE) small molecule agonists, cell-based qHTS assay (AID 1963590). A digest of the protocol: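 HEK 293T CRE-bla, 2,000 cells/well, 18 h preincubation 37 C/5% CO2; cpds (DMSO) pinned, 3 h; LiveBLAzer B/G FRET substrate, 2 h RT.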
The nature of experiment [19]: cAMP Responsive Elements (CRE) small molecule antagonists, cell-based qHTS assay (AID 1963591; active = well fitted inhibition curve with a large enough effect in the signal ratio in the repeat runs, not every such curve was filed as active; the % refers to the signal ratio). A digest of the protocol:
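Beta-lactamase reporter read by FRET substrate (LiveBLAzer B/G) after 2 h at room temperature. CRE-bla HEK293T cells had received compound plus 0.25 uM (final) NKH477 for 3 h at 37 °C.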

Experiment [20] concerns the target Beta-2 adrenergic receptor (Homo sapiens) (UniProt P07550). Put plainly: Adrenergic beta2 receptor (ADRB2) small molecule agonists, cell-based qHTS assay (AID 1963593).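 Note: CHO cells stably overexpressing human ADRB2.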 A digest of the protocol: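 CHO cells stably over-expressing ADRB2 were plated overnight at 37C, then dosed with compounds plus a stimulation mix containing 100uM IBMX and 25uM Ro-20-1724 for 0.5hr at room temperature. cAMP was measured by HTRF competition, 1hr.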

Several values for one entry are separate records, joined by “and”; a condition that tells them apart may be missing. Equal entries are not always repeated. Records with an inconclusive call do not appear. Where a structure was tested more than once in an assay, its records may differ in their call. Activity calls are given as the source filed them. Unless noted, calls come from the whole dose curve.

Chain of D(2) dopamine receptor (Homo sapiens) (P14416 whole entry, looked up): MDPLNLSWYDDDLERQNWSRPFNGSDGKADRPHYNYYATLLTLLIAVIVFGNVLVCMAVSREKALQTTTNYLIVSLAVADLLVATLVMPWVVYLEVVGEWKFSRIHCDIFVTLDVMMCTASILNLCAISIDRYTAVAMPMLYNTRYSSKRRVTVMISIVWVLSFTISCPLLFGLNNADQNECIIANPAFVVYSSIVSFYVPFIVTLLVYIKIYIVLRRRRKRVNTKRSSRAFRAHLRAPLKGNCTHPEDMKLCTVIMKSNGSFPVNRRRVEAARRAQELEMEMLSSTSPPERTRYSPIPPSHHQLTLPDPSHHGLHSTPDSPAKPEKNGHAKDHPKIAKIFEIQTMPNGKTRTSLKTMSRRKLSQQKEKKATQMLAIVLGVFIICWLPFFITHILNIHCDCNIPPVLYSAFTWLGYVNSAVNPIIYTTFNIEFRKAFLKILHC
Chain of Muscarinic acetylcholine receptor M1 (Homo sapiens) (P11229 whole entry, looked up): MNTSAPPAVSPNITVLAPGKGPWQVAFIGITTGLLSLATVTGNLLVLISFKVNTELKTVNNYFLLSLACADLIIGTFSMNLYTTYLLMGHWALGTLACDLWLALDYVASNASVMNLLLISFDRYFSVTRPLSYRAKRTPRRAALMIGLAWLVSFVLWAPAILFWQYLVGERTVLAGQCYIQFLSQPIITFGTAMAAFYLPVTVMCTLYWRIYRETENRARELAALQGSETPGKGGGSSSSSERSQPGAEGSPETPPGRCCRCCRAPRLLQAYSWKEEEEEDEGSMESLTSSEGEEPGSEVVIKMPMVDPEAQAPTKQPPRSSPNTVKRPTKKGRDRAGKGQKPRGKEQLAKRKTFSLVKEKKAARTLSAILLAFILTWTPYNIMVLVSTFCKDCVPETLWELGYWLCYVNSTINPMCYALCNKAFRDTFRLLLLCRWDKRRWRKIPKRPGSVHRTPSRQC
Chain of Beta-2 adrenergic receptor (Homo sapiens) (P07550 whole entry, looked up): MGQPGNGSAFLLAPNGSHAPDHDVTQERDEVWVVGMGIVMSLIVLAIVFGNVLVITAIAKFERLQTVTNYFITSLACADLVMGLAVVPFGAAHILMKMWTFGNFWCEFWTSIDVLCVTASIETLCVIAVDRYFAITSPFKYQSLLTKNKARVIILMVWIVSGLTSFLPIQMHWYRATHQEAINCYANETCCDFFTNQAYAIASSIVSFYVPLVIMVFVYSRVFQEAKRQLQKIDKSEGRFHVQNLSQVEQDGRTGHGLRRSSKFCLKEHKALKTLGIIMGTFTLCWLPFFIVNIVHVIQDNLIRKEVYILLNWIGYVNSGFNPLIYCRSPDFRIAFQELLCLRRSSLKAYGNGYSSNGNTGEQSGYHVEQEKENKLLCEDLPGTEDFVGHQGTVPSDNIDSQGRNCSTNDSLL

In the case of `CCCCCCCCCCCCCCCC[N+](C)(C)CC`, the Potency in experiment [1] is 54.6 µM (active); in experiment [3], 13.8 µM (active); in [7] it was 45.9 µM (active) and inactive; in [11], 13.3 µM (active) and 11.6 µM (active); in experiment [12], 43.8 µM (active); in [13], 422 nM (active) and 65 nM (active). Besides, the Potency entry in experiment [2], in experiment [4], in [5], in [6], in experiment [8] and in [9] was “inactive” in each case. The Potency entry in experiment [10], in experiment [14], in [15], in experiment [16] and in [17] was “inactive” in each case.

As to `CCCCCCCCc1ccc(Nc2ccc(CCCCCCCC)cc2)cc1`, the Potency result in experiment [1], in [2], in experiment [3], in [4], in experiment [5] and in [6] was “inactive” throughout. Besides, the Potency entry in experiment [7], in [8], in experiment [9], in [10], in [11] and in experiment [12] was “inactive” each time. In addition, the Potency result in experiment [13], in [14], in experiment [18], in experiment [19], in experiment [15] and in experiment [16] was “inactive” each time. Further, the Potency result in experiment [17] is “inactive”.

In the case of `C[C@@H]1CCN(C(=O)[C@H](CCCN=C(N)N)NS(=O)(=O)c2cccc3c2NC[C@H](C)C3)[C@@H](C(=O)O)C1`, the Potency result in experiment [1], in [2], in experiment [3], in experiment [4], in [5] and in experiment [6] was “inactive” throughout. Besides, the Potency entry in experiment [7], in experiment [8], in experiment [9], in [10], in [11] and in experiment [12] was “inactive” each time. Besides, the Potency entry in experiment [13], in [14], in [18], in experiment [19], in experiment [15] and in [16] was “inactive” throughout. Further, in experiment [17], the Potency result was “inactive”.

`CC/C=C\CCO`: the Potency result in [1], in experiment [2], in experiment [3], in [4], in [5] and in experiment [6] was “inactive” throughout. Also, the Potency result in experiment [7], in experiment [8], in experiment [9], in experiment [10], in experiment [11] and in experiment [12] was “inactive” in each case. Moreover, the Potency entry in experiment [18], in [19], in experiment [15] and in experiment [20] was “inactive” each time.

`CCc1cnc(C(=O)O)c(C(=O)O)c1`: the Potency result in [1], in experiment [2], in experiment [3], in experiment [4], in experiment [5] and in experiment [6] was “inactive” in each case. Also, the Potency result in experiment [7], in experiment [8], in experiment [9], in experiment [10], in experiment [11] and in experiment [12] was “inactive” in each case. Further, the Potency result in experiment [13], in [14], in [19], in experiment [15], in experiment [20] and in [16] was “inactive” in each case. The Potency result in experiment [17] was “inactive”.

Turning to `CC(C)=O`, the Potency result in experiment [1], in experiment [2], in [3], in experiment [4], in experiment [5] and in experiment [6] was “inactive” throughout. Also, the Potency result in experiment [7], in [8], in [9], in experiment [10], in [11] and in experiment [12] was “inactive” each time. Further, the Potency entry in [13], in [14], in experiment [19], in experiment [20], in [16] and in [17] was “inactive” in each case.

In the case of `Nc1ccc(Oc2ccc(Cl)cc2)cc1`, the Potency entry in [1], in experiment [2], in [3], in [4], in [5] and in experiment [6] was “inactive” in each case. Further, the Potency result in experiment [7], in [8], in [9], in [10], in [11] and in experiment [12] was “inactive” in each case. Moreover, the Potency entry in experiment [13], in [14], in [18], in experiment [19], in experiment [15] and in experiment [16] was “inactive” throughout. In addition, in [17], the Potency result was “inactive”.

The values above are taken from PubChem BioAssay (Tox21).
